A word on the inhibition: it is the relative decrease from the control value, in per cent.

The structures appear in SMILES notation. A number with no mark means an inactive call. How the calls were made is not given here.

The target in one assay is Botulinum neurotoxin type A (Clostridium botulinum) (UniProt P0DPI0). The experiment in a line: BoNT/A light chain protease inhibitors, biochemical, multiplex microsphere flow cytometry, validation set (AID 588460). The following applies: at 10 µM, hits give high values. In general terms: Flow cytometry measures light scatter and fluorescence of single cells or particles in a stream.
Sequence of Botulinum neurotoxin type A (Clostridium botulinum) (P0DPI0 whole entry, looked up): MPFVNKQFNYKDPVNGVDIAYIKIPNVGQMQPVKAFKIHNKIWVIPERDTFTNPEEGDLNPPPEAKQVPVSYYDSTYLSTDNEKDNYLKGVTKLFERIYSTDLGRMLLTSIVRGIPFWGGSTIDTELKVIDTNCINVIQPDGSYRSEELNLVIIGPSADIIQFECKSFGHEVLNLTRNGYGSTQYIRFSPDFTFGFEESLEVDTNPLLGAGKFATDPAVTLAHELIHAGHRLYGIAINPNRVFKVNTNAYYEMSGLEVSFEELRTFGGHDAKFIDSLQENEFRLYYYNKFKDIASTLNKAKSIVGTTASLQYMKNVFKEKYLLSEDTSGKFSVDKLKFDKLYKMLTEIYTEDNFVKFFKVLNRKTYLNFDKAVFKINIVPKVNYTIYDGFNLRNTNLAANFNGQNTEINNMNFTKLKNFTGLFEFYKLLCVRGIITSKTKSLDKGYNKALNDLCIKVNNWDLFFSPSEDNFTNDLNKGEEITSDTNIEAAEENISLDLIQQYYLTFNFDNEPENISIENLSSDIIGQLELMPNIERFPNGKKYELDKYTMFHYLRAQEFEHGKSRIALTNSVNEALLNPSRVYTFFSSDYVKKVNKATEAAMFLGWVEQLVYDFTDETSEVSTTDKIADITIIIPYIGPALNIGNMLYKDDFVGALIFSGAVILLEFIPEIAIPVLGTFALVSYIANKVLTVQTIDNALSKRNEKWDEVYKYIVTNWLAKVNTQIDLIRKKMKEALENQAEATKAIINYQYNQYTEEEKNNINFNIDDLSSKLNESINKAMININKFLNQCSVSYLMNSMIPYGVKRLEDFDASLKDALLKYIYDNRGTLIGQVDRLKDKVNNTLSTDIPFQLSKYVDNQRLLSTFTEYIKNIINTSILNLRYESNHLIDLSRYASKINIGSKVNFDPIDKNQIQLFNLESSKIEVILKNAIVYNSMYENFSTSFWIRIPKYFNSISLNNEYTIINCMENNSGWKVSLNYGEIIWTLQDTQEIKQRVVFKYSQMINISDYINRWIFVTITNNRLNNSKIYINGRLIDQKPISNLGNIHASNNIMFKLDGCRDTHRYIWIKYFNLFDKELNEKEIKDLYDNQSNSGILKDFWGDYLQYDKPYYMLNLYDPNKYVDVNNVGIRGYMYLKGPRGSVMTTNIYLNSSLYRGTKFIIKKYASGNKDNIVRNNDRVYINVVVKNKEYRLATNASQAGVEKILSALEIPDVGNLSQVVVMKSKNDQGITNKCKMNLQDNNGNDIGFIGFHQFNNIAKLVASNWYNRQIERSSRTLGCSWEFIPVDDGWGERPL
As to `Oc1ccccc1OCCOc1ccccc1OCCOc1ccccc1O`, the inhibition was 0.7%.

For `CC(=O)OC1c2c(ccc3ccc(=O)oc23)OC(C)(C)C1OC(=O)CC(C)C` (stereo not given), the inhibition was -1.5%.

In the case of `CCOC(=O)C(Cc1cc(C(C)=O)ccc1OC(C)C)C(=O)OCC`, the inhibition is -0.1%.

In the case of `CCCCCCC(=O)N(O)C1CC(=O)N(Cc2ccccc2)C1=O` (stereo not given), the inhibition was -0.7%.

As for `CC(=O)OC[C@H]1O[C@@H](n2ncc(=O)[nH]c2=O)[C@H](OC(C)=O)[C@@H]1OC(C)=O`, the inhibition was -0.3%.

As to `COc1ccc(NC(=O)C2CSC3c4ccccc4C(=O)N23)cc1` (stereo not given), the inhibition is -0.2%.

As for `O=c1[nH]cnc2c1ncn2[C@@H]1O[C@H](CO)[C@@H](O)[C@H]1O`, the inhibition was 0.1%.

Take `C=C(C)COc1ccc(-c2n[nH]c(C)c2-c2ccc(OC)cc2)c(O)c1`: the inhibition was -0.9%.

Consider `C[C@]12CCC(=O)C=C1[C@H](O)C[C@@H]1[C@@H]2[C@@H](O)C[C@@]2(C)[C@H]1CC[C@]2(O)C(=O)CO`, for which the inhibition was -0.3%.

Consider `CN(C)CCOC(c1ccccc1)c1ccccc1` (tested in a mixture with another compound), for which the inhibition is -2.5%.

With `O=C(CCC1CCCN(C(=O)c2ccsc2)C1)NCc1ccc(F)c(F)c1` (stereo not given), the inhibition is -0.6%.

For the compound `Cc1onc(-c2c(Cl)cccc2Cl)c1C(=O)NC1C(=O)N2C1SC(C)(C)C2C(=O)O` (stereo not given), the inhibition is 0.2%.

Regarding `Cc1nc(-c2coc3c(CN(C)C)c(O)ccc3c2=O)cs1`, the inhibition was -0.6%.

For `Cc1oc2ccc(OC(=O)c3cccs3)cc2c1C(=O)OC(C)C`, the inhibition was -1.1%.

Take `CCCCNc1ccc(C(=O)OCCN(C)C)cc1`: the inhibition was 0.4%.

As to `COc1cc(C(=O)CCN2CCC(c3ccccc3)C2)cc(OC)c1OC` (stereo not given), the inhibition is 1.9%.

`Cc1ncc([N+](=O)[O-])n1CC(C)O` (stereo not given): the inhibition was 1.1%.

As to `c1cnc2c(c1)ccc1cccnc12`, the inhibition is -5.9%.

With `COc1ccc(C(=O)CCN2CCc3cc(OC)c(OC)cc3C2)cc1`, the inhibition is -0.3%.

As for `CC(C)CC(=O)Nc1ccc2oc(-c3ccncc3)nc2c1`, the inhibition was 0.3%.

For the compound `CCOC(=O)c1ccccc1NC(=O)c1ccc(F)cc1`, the inhibition is -1%.

Consider `O=C(Nc1nc2ccccc2s1)c1ccc(F)cc1`, for which the inhibition is -1.5%.

Turning to `CCn1nc(C(=O)O)c(=O)c2cc3c(cc21)OCO3`, the inhibition was 0.6%.

`COc1ccc(CN2CCCC(C(=O)c3ccc(Cl)cc3)C2)cc1Cn1cccn1` (stereo not given): the inhibition was -0.6%.

With `CCN1C(=O)C(CC(=O)Nc2ccc(F)cc2)N(Cc2ccco2)C1=S` (stereo not given), the inhibition was -2.8%.

For `COc1ccc(-c2cc(=O)oc3cc(OC(C)C(=O)O)ccc23)cc1` (stereo not given), the inhibition was 2%.

As for `C[C@]12CCC(=O)C=C1CC[C@@H]1[C@@H]2[C@@H](O)C[C@@]2(C)[C@H]1CC[C@]2(O)C(=O)COC(=O)CCC(=O)O`, the inhibition is -2.4%.

As for `COc1ccccc1NC(=O)Cn1c(C)cc(=O)c2cccc(OC)c21`, the inhibition is -0.9%.

On to `O=C(Cc1cccc2ccccc12)N1CC[C@@]2(O)CCCC[C@H]2C1`, for which the inhibition is 0.2%.

Turning to `COCCn1c(SCCOc2ccccc2)nc2ccccc2c1=O`, the inhibition was -0.3%.

With `Cc1cccc(C)c1NS(=O)(=O)c1ccc(NC(=O)c2ccc(Cl)c([N+](=O)[O-])c2)cc1`, the inhibition was -0.2%.

For the compound `CCCC(=O)Nc1ccccc1NC(C)=O`, the inhibition is 0.3%.

Regarding `CC(C)CC1c2[nH]c3ccccc3c2CCN1C(=O)CCC(=O)N(C)C` (stereo not given), the inhibition was -0.3%.

On to `CC(C)NC[C@@H](O)c1ccc(O)c(O)c1`, for which the inhibition is -0.5%.

Take `Cc1ccc(C2=NOC(=O)/C2=C\C=C\c2ccccc2)cc1`: the inhibition is 1%.

For `Cc1cccc(N(C)C(=S)Oc2ccc3ccccc3c2)c1`, the inhibition is -0.6%.

Take `O=C1OC(c2ccccc2)=C/C1=C/c1cccs1`: the inhibition was 1.5%.

On to `COc1ccc(-c2cc(=O)oc3c(C)c(O)c(CN(C)C)cc23)cc1`, for which the inhibition was 0.6%.

As to `COC(=O)c1cc(Br)c(=O)n(CCc2ccc(O)cc2)c1`, the inhibition is 1.3%.

With `O=c1cc(CN2CCN(c3cccc(Cl)c3)CC2)c2cc(O)c(-c3ccccc3)cc2o1`, the inhibition is -1.5%.

A further assay deals with Lethal factor (Bacillus anthracis) (UniProt P15917). The experiment in a line: Lethal factor protease inhibitors, Bacillus anthracis, multiplex microsphere cleavage assay, validation set (AID 588461). The following applies: flow cytometry, at 10 µM, hits give high values.
Sequence of Lethal factor (Bacillus anthracis) (P15917 whole entry, looked up): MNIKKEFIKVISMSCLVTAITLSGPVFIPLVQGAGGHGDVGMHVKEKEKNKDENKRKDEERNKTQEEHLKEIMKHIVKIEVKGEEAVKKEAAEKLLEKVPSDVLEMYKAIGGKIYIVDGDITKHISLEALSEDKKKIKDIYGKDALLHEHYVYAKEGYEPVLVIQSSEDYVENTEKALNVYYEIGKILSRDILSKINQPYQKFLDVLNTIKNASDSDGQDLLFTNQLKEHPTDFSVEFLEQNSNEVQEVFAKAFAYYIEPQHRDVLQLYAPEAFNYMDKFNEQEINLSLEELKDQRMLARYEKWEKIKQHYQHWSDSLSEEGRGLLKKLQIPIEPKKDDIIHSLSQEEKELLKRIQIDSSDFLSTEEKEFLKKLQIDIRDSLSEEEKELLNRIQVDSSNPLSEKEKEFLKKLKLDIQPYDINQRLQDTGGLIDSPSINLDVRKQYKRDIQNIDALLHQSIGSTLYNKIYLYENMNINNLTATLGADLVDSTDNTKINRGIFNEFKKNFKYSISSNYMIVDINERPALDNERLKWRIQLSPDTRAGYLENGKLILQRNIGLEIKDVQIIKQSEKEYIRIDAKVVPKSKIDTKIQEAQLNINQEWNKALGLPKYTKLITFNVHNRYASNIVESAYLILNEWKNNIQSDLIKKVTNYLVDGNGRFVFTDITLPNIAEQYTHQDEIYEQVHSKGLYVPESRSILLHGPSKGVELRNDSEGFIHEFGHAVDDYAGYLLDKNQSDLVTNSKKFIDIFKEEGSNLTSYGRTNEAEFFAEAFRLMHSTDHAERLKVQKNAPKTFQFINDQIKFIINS
In the case of `Oc1ccccc1OCCOc1ccccc1OCCOc1ccccc1O`, the inhibition was -0.4%.

`CC(=O)OC1c2c(ccc3ccc(=O)oc23)OC(C)(C)C1OC(=O)CC(C)C` (stereo not given): the inhibition is -3.2%.

Regarding `CCOC(=O)C(Cc1cc(C(C)=O)ccc1OC(C)C)C(=O)OCC`, the inhibition was -1.9%.

As for `CCCCCCC(=O)N(O)C1CC(=O)N(Cc2ccccc2)C1=O` (stereo not given), the inhibition is 3.7%.

Consider `CC(=O)OC[C@H]1O[C@@H](n2ncc(=O)[nH]c2=O)[C@H](OC(C)=O)[C@@H]1OC(C)=O`, for which the inhibition is 3.7%.

Regarding `COc1ccc(NC(=O)C2CSC3c4ccccc4C(=O)N23)cc1` (stereo not given), the inhibition was -3.8%.

`O=c1[nH]cnc2c1ncn2[C@@H]1O[C@H](CO)[C@@H](O)[C@H]1O`: the inhibition is -8%.

On to `C=C(C)COc1ccc(-c2n[nH]c(C)c2-c2ccc(OC)cc2)c(O)c1`, for which the inhibition was 5.2%.

In the case of `C[C@]12CCC(=O)C=C1[C@H](O)C[C@@H]1[C@@H]2[C@@H](O)C[C@@]2(C)[C@H]1CC[C@]2(O)C(=O)CO`, the inhibition was 4.2%.

Turning to `CN(C)CCOC(c1ccccc1)c1ccccc1` (tested in a mixture with another compound), the inhibition was -6.7%.

Take `O=C(CCC1CCCN(C(=O)c2ccsc2)C1)NCc1ccc(F)c(F)c1` (stereo not given): the inhibition is -6.8%.

`Cc1onc(-c2c(Cl)cccc2Cl)c1C(=O)NC1C(=O)N2C1SC(C)(C)C2C(=O)O` (stereo not given): the inhibition is 2.3%.

In the case of `Cc1nc(-c2coc3c(CN(C)C)c(O)ccc3c2=O)cs1`, the inhibition is 10.3%.

As to `Cc1oc2ccc(OC(=O)c3cccs3)cc2c1C(=O)OC(C)C`, the inhibition was 3.1%.

On to `CCCCNc1ccc(C(=O)OCCN(C)C)cc1`, for which the inhibition is 2.7%.

Regarding `COc1cc(C(=O)CCN2CCC(c3ccccc3)C2)cc(OC)c1OC` (stereo not given), the inhibition is 6.6%.

With `Cc1ncc([N+](=O)[O-])n1CC(C)O` (stereo not given), the inhibition was 0.3%.

As for `c1cnc2c(c1)ccc1cccnc12`, the inhibition was -2.3%.

Turning to `COc1ccc(C(=O)CCN2CCc3cc(OC)c(OC)cc3C2)cc1`, the inhibition was -2.9%.

For `CC(C)CC(=O)Nc1ccc2oc(-c3ccncc3)nc2c1`, the inhibition is -2.1%.

Regarding `CCOC(=O)c1ccccc1NC(=O)c1ccc(F)cc1`, the inhibition is -0.1%.

With `O=C(Nc1nc2ccccc2s1)c1ccc(F)cc1`, the inhibition is -5.8%.

For `CCn1nc(C(=O)O)c(=O)c2cc3c(cc21)OCO3`, the inhibition was 0.2%.

On to `COc1ccc(CN2CCCC(C(=O)c3ccc(Cl)cc3)C2)cc1Cn1cccn1` (stereo not given), for which the inhibition was 3.9%.

Take `CCN1C(=O)C(CC(=O)Nc2ccc(F)cc2)N(Cc2ccco2)C1=S` (stereo not given): the inhibition is -7.4%.

For the compound `COc1ccc(-c2cc(=O)oc3cc(OC(C)C(=O)O)ccc23)cc1` (stereo not given), the inhibition was 9.7%.

Turning to `C[C@]12CCC(=O)C=C1CC[C@@H]1[C@@H]2[C@@H](O)C[C@@]2(C)[C@H]1CC[C@]2(O)C(=O)COC(=O)CCC(=O)O`, the inhibition is -8%.

Consider `COc1ccccc1NC(=O)Cn1c(C)cc(=O)c2cccc(OC)c21`, for which the inhibition is -0.2%.

With `O=C(Cc1cccc2ccccc12)N1CC[C@@]2(O)CCCC[C@H]2C1`, the inhibition is -5.4%.

In the case of `COCCn1c(SCCOc2ccccc2)nc2ccccc2c1=O`, the inhibition is -1.1%.

With `Cc1cccc(C)c1NS(=O)(=O)c1ccc(NC(=O)c2ccc(Cl)c([N+](=O)[O-])c2)cc1`, the inhibition was 0.9%.

Regarding `CCCC(=O)Nc1ccccc1NC(C)=O`, the inhibition was -2.9%.

`CC(C)CC1c2[nH]c3ccccc3c2CCN1C(=O)CCC(=O)N(C)C` (stereo not given): the inhibition was 2.9%.

As to `CC(C)NC[C@@H](O)c1ccc(O)c(O)c1`, the inhibition is -6.8%.

As for `Cc1ccc(C2=NOC(=O)/C2=C\C=C\c2ccccc2)cc1`, the inhibition is 0.5%.

On to `Cc1cccc(N(C)C(=S)Oc2ccc3ccccc3c2)c1`, for which the inhibition is -4.3%.

For `O=C1OC(c2ccccc2)=C/C1=C/c1cccs1`, the inhibition was 0.7%.

As to `COc1ccc(-c2cc(=O)oc3c(C)c(O)c(CN(C)C)cc23)cc1`, the inhibition is -2.1%.

As for `COC(=O)c1cc(Br)c(=O)n(CCc2ccc(O)cc2)c1`, the inhibition is -5.3%.

In the case of `O=c1cc(CN2CCN(c3cccc(Cl)c3)CC2)c2cc(O)c(-c3ccccc3)cc2o1`, the inhibition is -0.5%.
